# Only some compounds are listed: those with a hit (about 3.8% of all), similar ones and a draw of the others.
# Beta apoptosis: beta cell apoptosis inhibition | 300,000 tested, 0.8% active | INS-1E cytokine-induced death, ATP luminescence, 48 h; percent of positive-control rescue, neutral wells zero | protection from apoptosis, % (test concentration not listed);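 active = Every replicate reaches about 75%, or at least half do and their mean reaches it too, limit read from the data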;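 note: 0% = cytokine-treated negative control wells and 100% = positive control rescue; higher means more ATP so stronger rescue from cytokine killing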
# Jurkat NFkB inh: lowers PMA/ionomycin-induced NF-kB signal in Jurkat cells | AID 435003 | inhibition, % at 4 µM | PMA/ionomycin-induced NF-kB luciferase reporter, luminescence | 330,000 tested, 0.53% active; in the data active = inhibition above about 50%
# A1 inh: inhibitors of the anti-apoptotic protein A1, read as caspase activation. MEF A1-2A-BIM cells, Caspase-Glo 3/7 luminescence, 3 h; percent of clofoctol response, vehicle zero. 330,000 tested, 0.066% active. caspase activation, % (no concentration beside the values);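 active = over half of replicate activation scores above 10%, or exactly half above 10 with the replicate mean above 10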
# Mdm2-MdmX inh: inhibitors of human Mdm2/MdmX interaction; O15151+Q00987; SaOS-2 split-luciferase Mdm2/MdmX complementation, luminescence; inhibition, % at 8 µM; 330,000 tested, 3% active; AID 485346;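 active = inhibition of at least 50% at 8 µM in the primary screen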
# 697 NFkB inh: inhibitors of the PMA/ionomycin-induced NF-kB reporter in 697 B cells; 330,000 tested, 0.33% active; inhibition, % at 4 µM; AID 435022; 697 B-cell NF-kB luciferase reporter, 16 h; in the data active = inhibition above about 35%
# NTR1 ag: activates human neurotensin receptor 1. P30989. NTR1-U2OS beta-arrestin-GFP spot imaging, agonist mode. activation, % at 20 µM. 330,000 tested, 0.17% active;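 active = activation at or above 40% of the spot to cytoplasm intensity ratio, with at least 20 cells analyzed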;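 note: 0% = DMSO without peptide and 100% = 100 nM NTR1 peptide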
# Target sequence (P30989 whole entry, looked up): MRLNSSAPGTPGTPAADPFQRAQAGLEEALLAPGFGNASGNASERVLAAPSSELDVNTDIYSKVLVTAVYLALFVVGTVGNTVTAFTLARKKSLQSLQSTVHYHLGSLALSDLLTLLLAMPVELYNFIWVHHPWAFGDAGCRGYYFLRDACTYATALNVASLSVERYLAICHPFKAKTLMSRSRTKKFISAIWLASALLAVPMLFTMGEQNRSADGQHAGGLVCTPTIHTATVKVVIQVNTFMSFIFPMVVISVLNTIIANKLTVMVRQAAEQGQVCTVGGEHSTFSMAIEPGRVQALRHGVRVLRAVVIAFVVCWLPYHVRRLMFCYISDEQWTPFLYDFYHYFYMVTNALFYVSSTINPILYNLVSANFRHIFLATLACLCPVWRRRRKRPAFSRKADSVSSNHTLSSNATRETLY
# Mdm2 MdmX conf: confirmation of human Mdm2/MdmX interaction inhibitors; shares compounds with Mdm2-MdmX inh; Mdm2-MdmX binding, luminescent assay; inhibition, % at 8 µM; 10,000 tested, 55% active; AID 489028; in the data active = inhibition above about 40%
# Full FLuc ctr: counter-screen for Mdm2/MdmX inhibitors: full-length luciferase | shares compounds with Mdm2-MdmX inh | SaOS-2 full-length luciferase counterscreen, luminescence | inhibition, % at 8 µM | 6,200 tested, 77% active;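 active = mean inhibition at 8 µM reaching about 37%, which flags the compound as non-specific, limit read from the data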;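 note: p53-null SaOS-2 cells with luciferase driven by a doxycycline-inducible promoter; compound on cells about two nights before reading with doxycycline added after day one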
# An asterisk follows results filed as active; ? = inconclusive; . = no result given.
SMILES,Beta apoptosis,Jurkat NFkB inh,A1 inh,Mdm2-MdmX inh,697 NFkB inh,NTR1 ag,Mdm2 MdmX conf,Full FLuc ctr
O=C(c1ccc2nc(Cc3ccccc3F)oc2c1)N1CC[C@H](O)C1,-2,-9,0,2,-2,-2,.,.
N=c1c2c(ncn1Cc1ccco1)Oc1cc(O)ccc1C2c1ccccc1 (centres undefined),2,9,0,33,2,1,.,.
CN(Cc1ccc(F)cc1)S(=O)(=O)c1nnc(NC(=O)c2ccccc2)s1,22,10,0,10,-12,1,.,.
CCOC(=O)c1c(C)[nH]c(C(=O)OCC(=O)NCc2ccc(F)cc2)c1C,4,-2,-1,78*,-8,-1,13,.
Cc1ccc(NC(=O)COC(=O)/C=C/c2c(C)nn(-c3ccc(F)cc3)c2Cl)cc1F,9,5,0,52*,-2,3,3,.
O=C(NCc1ccc(Cl)cc1)c1ccc(S(=O)(=O)N2CCCCC2)cc1,-9,-7,0,15,9,0,.,.
O=C(c1ccco1)N1CCN(C(c2coc3ccc(Cl)cc3c2=O)c2nnnn2C2CCCC2)CC1 (centres undefined),-2,-21,2,50*,-11,3,3,.
COc1ccc2cc3c(N)nn(C(=O)Cc4ccc(Cl)cc4)c3nc2c1,1,26,0,73*,-23,7,59*,48*
Nc1c(-c2ccccc2)c(CSc2nc3ccccc3[nH]2)nn1-c1cccc(Cl)c1,23,6,-1,61*,-26,3,5,.
Cc1nc2sc(C(N)=O)c(N)c2c(C)c1CC(=O)c1ccccc1,-18,23,0,58*,-3,3,62*,31
N#C/C(C(=O)NCc1ccccc1)=C1/N=C(NC(=O)c2ccco2)c2ccccc21,-2,-15,0,65*,2,0,10,.
COc1ccc(C#Cc2ccc3c(c2)c(=O)c2ccccc2n3C)cc1,-11,9,1,5,-13,-2,.,.
COc1ccc(C2CC(c3ccccc3F)=NN2c2ccc(S(N)(=O)=O)cc2)cc1 (centres undefined),.,.,.,34,24,8,.,.
COc1ncccc1C(=O)N1CCCC(N2CCN(c3cccc(Cl)c3)CC2)C1 (centres undefined),-4,16,0,1,-4,1,.,.
N=c1oc2ccc3ccccc3c2cc1C(N)=S,-7,-37,0,87*,-4,3,46*,66*
Cc1nc([N+](=O)[O-])cn1CC(=O)Nc1ccc(F)c(Cl)c1,-3,1,-1,-12,2,0,.,.
CCc1ccc(OCC(=O)Nc2ccncc2)cc1,-2,7,1,15,1,-1,.,.
CCC(=O)NC(/C=C/c1ccccc1)c1cc([N+](=O)[O-])c2cccnc2c1O (centres undefined),77*,1,0,64*,-56,3,19,.
Cc1c(C(=O)N2CCN(Cc3ccc4c(c3)OCO4)CC2)sc2ncnc(N3CCN(c4ccccc4)CC3)c12,3,25,1,73*,-13,5,34,.
COCCn1nnnc1C(C(C)C)N(Cc1cccnc1)Cc1ccccc1Cl (centres undefined),-3,-25,1,65*,-110,0,4,.
CN(C)CCCN(C(=O)COc1ccccc1)c1nc2cc3c(cc2s1)OCCO3,-3,-72,0,23,4,2,.,.
COc1ccc(Nc2oc(COc3ccccc3OC)nc2C#N)cc1,6,5,0,68*,11,3,64*,72*
CC(=O)c1ccc(OC(C)C(=O)NCC2(N3CCOCC3)CCCCC2)cc1 (centres undefined),0,-15,-2,12,-3,1,.,.
COc1ccc(Cl)cc1NC(=O)CN(C)C(=O)C1CC1,-2,1,1,20,-1,2,.,.
CC(=O)Nc1ccc(S(=O)(=O)NNC(=S)NCC2CCCO2)cc1 (centres undefined),-5,3,1,11,-12,-1,.,.
SMILES,Beta apoptosis,Jurkat NFkB inh,A1 inh,Mdm2-MdmX inh,697 NFkB inh,NTR1 ag,Mdm2 MdmX conf,Full FLuc ctr
CCc1cccc(OCCOC(=O)CNS(=O)(=O)c2ccc(NC(C)=O)cc2)c1,.,-4,.,5,-11,0,.,.
Cc1nc2cc(N3CCCCC3)c(NC(=O)c3ccncc3)cc2c(=O)n1Cc1ccc(Cl)cc1,45,-20,2,89*,-35,0,-3,.
CC(=O)Nc1ccc(S(=O)(=O)NC2(C(F)(F)F)NC(=O)N(c3ccc(C)cc3)C2=O)cc1 (centres undefined),.,-2,0,16,-24,0,.,.
O=C(c1ccco1)n1c(=S)nc2ccccn21,-5,-57,-5,-87,-81,2,.,.
O=C(OCn1cncn1)c1ccc(Cl)cc1Cl,-5,9,0,-4,14,-1,.,.
COc1ccccc1/C=C/C1(C(=O)NC2CCCC2)CC(=O)N1c1ccccc1 (centres undefined),17,32,0,65*,11,8,64*,79*
Cc1cccc(N(C(=O)CCC(=O)Nc2cc(C)on2)C(C(=O)NC2CCCC2)c2ccccc2)c1 (centres undefined),4,27,0,5,-7,2,.,.
Cn1c(=O)n(C)c2cc(NC(=O)CSc3ccccc3)ccc21,3,1,0,-4,0,2,.,.
Cc1cccc(NC(=S)N=Nc2c(O)[nH]c3ccccc23)c1,48,-3,0,54*,3,11,38,57*
CCc1ccc(N=C2N=C(N)c3ccccc32)cc1,-8,-7,1,55*,-28,0,-9,.
Cc1nn2c(NCc3ccccn3)cc(C(C)(C)C)nc2c1-c1ccccc1,24,-19,1,62*,-15,13,20,.
Cc1cc(NC(=O)c2ccc3c(c2)OCCO3)ccc1NC(=O)c1cc2ccccc2o1,7,-16,0,29,-5,12,.,.
O=Nc1c(O)n(Cc2ccc(Cl)cc2)c2ccccc12,1,-1,1,51*,25,5,34,.
CCn1c(=O)c(C(=O)Nc2ccccc2S(N)(=O)=O)c(O)c2ccccc21,-3,-4,0,56*,-31,1,3,.
COc1cc(C(=O)ON=C2C3CC4CC(C3)CC2C4)cc(OC)c1OC,8,6,-1,95*,-35,1,27,.
C=CCOc1ccc(-c2nc3c(c(=O)[nH]c(=O)n3CCCC)n2C)cc1Br,5,13,0,70*,-9,7,-3,.
Clc1ccc(CSc2ccc(-c3ccccn3)nn2)cc1,84*,-44,-2,60*,-38,2,60*,43*
COc1ccc(-c2cc(C(=O)Nc3cc(Cl)ccc3O)no2)cc1,2,-72,-3,6,-186,2,.,.
CCN(CC)CCOc1ccc2c(c1)C(=NO)c1cc(OCCN(CC)CC)ccc1-2,?,-21,1,96*,-10,1,91*,44*

# Screens: PubChem BioAssay, several laboratories
